Source: PubChem (National Center for Advancing Translational Sciences (NCATS))
DT40 TDP1 no CPT – qHTS for Inhibitors of human tyrosyl-DNA phosphodiesterase 1 (TDP1): qHTS in cells in absence of CPT. hit rate 15% among 420,000. Potency, µM (series often up to 46.2 µM), without a hit: top-dose activity change, negative = growth inhibition, actives largely listed as inhibitors. DT40 Tdp1-/- hTDP1 cells, no CPT, ATP luminescence, 48 h; further: nearly all actives have a fitted effect of over 55% in size
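Seeded 400 DT40-hTDP1 cells/well (vehicle DMSO, no 20 nM CPT); pinned compounds; ≥48 hr at 37 °C; CellTiter-Glo luminescence as viability measure.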
KAT2A inh – GCN5L2 (KAT2A) acetyltransferase inhibition. Q92830. GCN5L2 HAT assay, ThioGlo1 CoA-SH fluorescence. Potency, µM (highest dose often 58.9 µM), for inactives: at the top dose activity change, negative = inhibition, most hits filed as inhibitors. hit rate 0.21% among 390,000
Target sequence (Q92830 whole entry, looked up): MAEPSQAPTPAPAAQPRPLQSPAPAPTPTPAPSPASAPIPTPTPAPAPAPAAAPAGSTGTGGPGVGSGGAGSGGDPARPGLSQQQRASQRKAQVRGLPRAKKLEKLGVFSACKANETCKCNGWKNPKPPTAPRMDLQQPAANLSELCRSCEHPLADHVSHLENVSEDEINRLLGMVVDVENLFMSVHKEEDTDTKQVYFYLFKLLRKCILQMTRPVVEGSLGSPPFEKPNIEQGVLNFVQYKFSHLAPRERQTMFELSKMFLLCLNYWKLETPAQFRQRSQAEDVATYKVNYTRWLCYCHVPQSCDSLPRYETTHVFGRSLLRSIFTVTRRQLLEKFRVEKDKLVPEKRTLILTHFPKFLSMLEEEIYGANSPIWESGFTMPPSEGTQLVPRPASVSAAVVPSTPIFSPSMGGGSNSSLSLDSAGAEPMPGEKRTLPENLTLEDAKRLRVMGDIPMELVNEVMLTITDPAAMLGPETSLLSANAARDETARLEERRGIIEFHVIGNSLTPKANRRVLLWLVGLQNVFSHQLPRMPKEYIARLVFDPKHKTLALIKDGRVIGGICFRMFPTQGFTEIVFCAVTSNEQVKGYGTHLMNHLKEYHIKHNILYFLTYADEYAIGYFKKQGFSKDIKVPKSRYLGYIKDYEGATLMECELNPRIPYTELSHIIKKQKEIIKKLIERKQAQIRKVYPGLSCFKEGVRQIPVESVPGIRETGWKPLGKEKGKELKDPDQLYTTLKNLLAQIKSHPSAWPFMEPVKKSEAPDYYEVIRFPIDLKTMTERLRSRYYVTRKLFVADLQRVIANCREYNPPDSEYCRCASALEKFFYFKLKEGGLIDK
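Free CoA generated was detected with ThioGlo1 (50uM) fluorescence at Ex340nm/Em540nm, read immediately and after 20 min at room temperature. Enzyme, 20 nM in HEPES pH 7.5 buffer, saw compounds 15 min before adding 75uM H3(1-25) peptide and 70uM acetyl-CoA.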
PLK1 PBD inh – blocks phosphopeptide binding to human PLK1 polo-box domain | Potency, µM, for the others: max response, negative = inhibition, actives largely listed as inhibitors | P53350 | Plk1 PBD binding of FITC phosphopeptide, fluorescence polarization | hit rate 2.8% among 360,000 | AID 720504; further: series mostly up to about 57 µM; nearly all actives have a fitted effect of over 65% in size
TDP1 cell CPT – growth inhibition of DT40 Tdp1-/-;hTDP1 cells with camptothecin (screen for TDP1 inhibitors) | chicken DT40 Tdp1-/-;hTDP1 cells + 20 nM CPT, ATP luminescence, 48 h | Potency, µM (series often up to 46.2 µM), without a hit: top-dose activity change, negative = growth inhibition, hits mostly inhibitors | hit rate 12% among 420,000 | AID 686979; further: nearly all actives have a fitted effect of over 55% in size
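Cell growth measured by CellTiter-Glo luminescence after a minimum 48 h, 37 C compound exposure with 20 nM CPT in Tdp1-knockout DT40 cells stably expressing hTDP1, seeded 400/well; qHTS titration format.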
VDR inhibitor – vitamin D3 receptor (human) inhibition; Potency, µM, for the others: max response, negative = inhibition, hits mostly inhibitors; hit rate 0.93% among 400,000; VDR-SRC2-3 peptide fluorescence polarization, 2 h
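Two reagent solutions held at 4 deg C in the dark were dispensed, compounds pinned at 23 nl, and the mixture incubated 2 h at room temperature. Read-out: fluorescence polarization of VDR–SRC2-3 peptide binding.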
TDP1 block – TDP1 (human) enzyme inhibition. Q9NUW8. recombinant TDP1, AlphaScreen DNA substrate cleavage. Potency, µM (series often up to 130 µM), inactives show at the top dose activity change, negative = inhibition, usual class: inhibitors. hit rate 0.28% among 350,000. AID 485290; further: nearly all actives have a fitted effect of over 40% in size
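Recombinant E. coli-expressed Tdp1 (1 nM) preincubated with compound 15 min at RT, then 5'-biotin/3'-phosphotyrosine-FITC DNA substrate (15 nM) added for 5 min. AlphaScreen beads (10 ug/ml) added, 10 min RT; tyrosine-FITC cleavage read as signal loss.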
* = called active by the depositor; ? = inconclusive; · = no result given; [ ] = another dose, or the depositor's remark. Most compounds without a hit are left out; they make up all but 18% or so of the library. The call rests on the fitted dose curve; in most records, active means well fitted curve in the direction sought with a large enough effect; inconclusive means small, poorly fitted or top-dose-only effect, or another doubt; inactive means no such curve, though single readings can be large; an effect the other way counts as inactive or inconclusive. On the % scale 0 is the no-effect control and ±100 the full control effect; potency means the concentration at half of the fitted maximal effect.

SMILES | DT40 TDP1 no CPT | KAT2A inh | PLK1 PBD inh | TDP1 cell CPT | VDR inhibitor | TDP1 block
COc1ccc(S(=O)(=O)N2CCC(C(=O)N[C@H](C(=O)N3CCCCCC3)C(C)C)CC2)cc1 | -5% | 0% | -2% | ? | -2% | 2%
N#CC1=C(N)NC(SCC(=O)c2ccccc2)=C(C#N)C12CCCC2 | ? | -10% | -30% | ? | 0% | -5%
CCOc1ccc(-c2cc3c(=O)n(Cc4nc(-c5ccccc5OCC)oc4C)ccn3n2)cc1Cl | -1% | -4% | · | -6% | -3% | 2%
CC(C)=NOCC(=O)Nn1c(COc2c(C)cccc2C)nc2ccccc2c1=O | -14% | -23% | -14% | 10% | -15% | 4%
CCC1=C2CC[C@H]3C(=O)N(CC)C(=O)[C@H]3[C@H]2[C@@]2(Cc3ccccc3)C(=O)N(CC3CC3)C(=O)N2C1=O | · | · | · | · | · | 7%
N#Cc1c2c(c(=S)n(-c3ccccc3)c1N)CCCC2 | -19% | -11% | 2.7µM* | -17% | -17% | -1%
COc1cc(NC(=O)c2ccccc2)c(OC)cc1NC(=O)CN1C(=O)NC2(CCCCC2)C1=O | ? | -5% | 1% | ? | 4% | 2%
C(=N\N1CCN(C2c3ccccc3-c3ccccc32)CC1)/c1cccs1 | ? | -3% | -5% | -13% | -4% | 3%
CCOC(=O)N1CCC(NC(=O)c2cc(C(=O)Nc3ccc(S(=O)(=O)N4CCOCC4)cc3)ccc2CO)CC1 | -29% | -10% | 0% | ? | -8% | -5%
CCOC(=O)c1cnc(-n2nc(C)cc2C)nc1Nc1ccccc1OC | · | 1% | · | · | · | 3%
CC(C)(C)c1ccc(S(=O)(=O)N2CCC(CO)(CC3CCCCO3)CC2)cc1 (stereo not given) | ? | 0% | -8% | ? | -1% | 0%
Cc1cc2c(cc1S(=O)(=O)Nc1ccc(OC(F)(F)F)cc1)OCC(=O)N2 | ? | -21% | -26% | ? | 10% | -2%
CC(=O)Nc1ccc2c(c1)C(C)(C)C(C)N2C (stereo not given) | ? | 2% | -1% | 16µM* | 45µM* | 6%
CCc1nc2cc(C(=O)NC3CCOC(C)(C)C3)cc(NC(=O)c3ccccc3OC)c2n1C (stereo not given) | -22% | · | · | 7% | · | ·
Cc1ccc(C)c(N2CCN(C(=S)Nc3ccc4nc(N5CCN(C)CC5)cc(C)c4c3)CC2)c1 | 12µM* | -2% | 3% | 16µM* | 29% | 3%
O=C1CCN(CCc2ccccc2)CCN1[C@H](CO)c1ccccc1 | -15% | 1% | -7% | -23% | -11% | ·
C=C1[C@@H]2CC[C@@H](C2)C1(C)C | -9% | · | · | 14% | · | ·
COc1ccc2c(c1)nc(N)n2Cc1ccccc1 | ? | -7% | -11% | ? | 1% | 8%
CCOc1ccc(-c2nnc(-c3ccncc3)o2)cc1 | ? | -12% | 27µM* | 21µM* | 71µM* | 4%
COC(=O)[C@@]1(Cc2ccccc2)[C@H]2c3cc(C(=O)N4CCCC4)n(Cc4ccccn4)c3C[C@H]2CN1C(=O)c1ccccc1 | · | · | · | · | · | 11%
COCCCn1c(-c2ccco2)nc2ccccc2c1=O | -29% | -5% | -8% | -19% | -7% | 5%
COC(=O)C1=C(C)N(c2ccc(Cl)c(Cl)c2)C(=O)C1 | 5.2µM* | 2% | -23% | 5.2µM* | -20% | 5%
Cc1ccccc1C(=O)Nc1ccccc1C(=O)NCc1ccccc1 | 18µM* | -26% | 2% | ? | 7% | -2%
Cc1ccc(NC(=O)c2ccc(CN3CC(=O)N4CCCCC4C3=O)cc2)cc1 (stereo not given) | ? | -2% | · | ? | 28% | 4%
Cc1cccc(C)c1NC(=O)C(c1ccccc1F)n1c(=O)c(-c2ccccc2)nc2ccccc21 (stereo not given) | 21µM* | · | 0% | ? | · | ·
SMILES | DT40 TDP1 no CPT | KAT2A inh | PLK1 PBD inh | TDP1 cell CPT | VDR inhibitor | TDP1 block
CC(=O)Nc1ccc(Nc2nc(-c3cc4ccccc4oc3=O)cs2)cc1 | 18µM* | 1% | -8% | 8.2µM* | 4% | 5%
CCOC(=O)[C@]12CCCC=C1N(Cc1ccc(Cl)cc1Cl)C(=O)[C@H](CC(=O)N1CCN(C(=O)c3ccco3)CC1)C2 | 16µM* | · | 4% | ? | · | ·
c1ccc(-c2ccc(-c3cnc4n3CCCCC4)cc2)cc1 | 18µM* | -4% | -8% | ? | 21% | 12%
Cc1ccc(NS(=O)(=O)c2ccc3c(c2)C(Cl)(Cl)C(=O)N3)cc1C | · | · | · | · | · | 4%
Cc1noc(C)c1-c1cncnc1NCc1cccnc1 | 2% | -17% | · | 2% | -3% | ·
CC(C)Cc1nnc(NS(=O)(=O)c2ccccc2)s1 | -4% | · | ? | -16% | · | ·
c1ccc(Cn2c(NCc3ccco3)nc3ccccc32)cc1 | 18µM* | 0% | -2% | ? | 5% | 8%
CCOC(=O)N1CCc2c(sc3c2c(=O)n(Cc2ccccc2)c(=O)n3Cc2cc(C)ccc2C)C1 | 7% | -3% | · | -1% | 3% | 4%
Cc1[nH]c2ccccc2c1SCC(=O)N1CCN(c2ccccc2)CC1 | 26µM* | -5% | -5% | ? | -10% | 5%
N#Cc1ccc(C23CC4(C2)[C@H](CN(CC2CCCCC2)[C@@H]4c2ccccc2)C3c2ccccc2)cc1 (stereo not given in full) | 16µM* | -9% | 2% | ? | -6% | 8%
O=C(Cc1ccccc1)Nc1sc2c(c1C(=O)Nc1cccc(Cl)c1)CCCC2 | · | · | · | · | · | 0%
CCN1CCN(c2cc(C)c3cc(NC(=S)NCc4cccs4)ccc3n2)CC1 | 21µM* | -10% | -17% | ? | 0% | 3%
CCOc1ccc(-c2c(C)nn3c(C)c(C(=O)NC(C)c4ccccc4)cnc23)cc1OCC (stereo not given) | 16µM* | 0% | · | 21µM* | 8% | 7%
COc1ccc(CC2(CO)COc3ccccc3C2=O)cc1 (stereo not given) | 16µM* | · | 3% | ? | -4% | ·
CCOC(=O)c1ccc(N2Cc3ccccc3C2=NC(=O)c2cccc([N+](=O)[O-])c2)cc1 | 3% | · | -10% | -27% | 7% | ·
COc1cc(-c2nnc(-c3ccncc3)o2)ccc1OCc1ccccc1 | 9.2µM* | -1% | -2% | ? | 0% | 1%
CCOc1ccc(NC(=O)CN2CCN(CC(=O)Nc3ccc(N(CC)CC)cc3)CC2)cc1 | -11% | -10% | · | -7% | 15% | 4%
